# Laboratory results as given in PubChem BioAssay AID1964107 (National Center for Advancing Translational Sciences (NCATS), 2024).
# Screen size: about 31,000 compounds; about 360 (1.2%) were called active. About 8% were inconclusive and are not listed. Shown is part of a subset that was picked to be rich in actives. Unmarked numbers belong to inactive results. Calls come from the whole dose curve.
# Molecular target: Polyprotein P1234 (Chikungunya virus (strain S27-African prototype)) (UniProt Q8JUX6)
# Sequence (Q8JUX6 whole entry, looked up): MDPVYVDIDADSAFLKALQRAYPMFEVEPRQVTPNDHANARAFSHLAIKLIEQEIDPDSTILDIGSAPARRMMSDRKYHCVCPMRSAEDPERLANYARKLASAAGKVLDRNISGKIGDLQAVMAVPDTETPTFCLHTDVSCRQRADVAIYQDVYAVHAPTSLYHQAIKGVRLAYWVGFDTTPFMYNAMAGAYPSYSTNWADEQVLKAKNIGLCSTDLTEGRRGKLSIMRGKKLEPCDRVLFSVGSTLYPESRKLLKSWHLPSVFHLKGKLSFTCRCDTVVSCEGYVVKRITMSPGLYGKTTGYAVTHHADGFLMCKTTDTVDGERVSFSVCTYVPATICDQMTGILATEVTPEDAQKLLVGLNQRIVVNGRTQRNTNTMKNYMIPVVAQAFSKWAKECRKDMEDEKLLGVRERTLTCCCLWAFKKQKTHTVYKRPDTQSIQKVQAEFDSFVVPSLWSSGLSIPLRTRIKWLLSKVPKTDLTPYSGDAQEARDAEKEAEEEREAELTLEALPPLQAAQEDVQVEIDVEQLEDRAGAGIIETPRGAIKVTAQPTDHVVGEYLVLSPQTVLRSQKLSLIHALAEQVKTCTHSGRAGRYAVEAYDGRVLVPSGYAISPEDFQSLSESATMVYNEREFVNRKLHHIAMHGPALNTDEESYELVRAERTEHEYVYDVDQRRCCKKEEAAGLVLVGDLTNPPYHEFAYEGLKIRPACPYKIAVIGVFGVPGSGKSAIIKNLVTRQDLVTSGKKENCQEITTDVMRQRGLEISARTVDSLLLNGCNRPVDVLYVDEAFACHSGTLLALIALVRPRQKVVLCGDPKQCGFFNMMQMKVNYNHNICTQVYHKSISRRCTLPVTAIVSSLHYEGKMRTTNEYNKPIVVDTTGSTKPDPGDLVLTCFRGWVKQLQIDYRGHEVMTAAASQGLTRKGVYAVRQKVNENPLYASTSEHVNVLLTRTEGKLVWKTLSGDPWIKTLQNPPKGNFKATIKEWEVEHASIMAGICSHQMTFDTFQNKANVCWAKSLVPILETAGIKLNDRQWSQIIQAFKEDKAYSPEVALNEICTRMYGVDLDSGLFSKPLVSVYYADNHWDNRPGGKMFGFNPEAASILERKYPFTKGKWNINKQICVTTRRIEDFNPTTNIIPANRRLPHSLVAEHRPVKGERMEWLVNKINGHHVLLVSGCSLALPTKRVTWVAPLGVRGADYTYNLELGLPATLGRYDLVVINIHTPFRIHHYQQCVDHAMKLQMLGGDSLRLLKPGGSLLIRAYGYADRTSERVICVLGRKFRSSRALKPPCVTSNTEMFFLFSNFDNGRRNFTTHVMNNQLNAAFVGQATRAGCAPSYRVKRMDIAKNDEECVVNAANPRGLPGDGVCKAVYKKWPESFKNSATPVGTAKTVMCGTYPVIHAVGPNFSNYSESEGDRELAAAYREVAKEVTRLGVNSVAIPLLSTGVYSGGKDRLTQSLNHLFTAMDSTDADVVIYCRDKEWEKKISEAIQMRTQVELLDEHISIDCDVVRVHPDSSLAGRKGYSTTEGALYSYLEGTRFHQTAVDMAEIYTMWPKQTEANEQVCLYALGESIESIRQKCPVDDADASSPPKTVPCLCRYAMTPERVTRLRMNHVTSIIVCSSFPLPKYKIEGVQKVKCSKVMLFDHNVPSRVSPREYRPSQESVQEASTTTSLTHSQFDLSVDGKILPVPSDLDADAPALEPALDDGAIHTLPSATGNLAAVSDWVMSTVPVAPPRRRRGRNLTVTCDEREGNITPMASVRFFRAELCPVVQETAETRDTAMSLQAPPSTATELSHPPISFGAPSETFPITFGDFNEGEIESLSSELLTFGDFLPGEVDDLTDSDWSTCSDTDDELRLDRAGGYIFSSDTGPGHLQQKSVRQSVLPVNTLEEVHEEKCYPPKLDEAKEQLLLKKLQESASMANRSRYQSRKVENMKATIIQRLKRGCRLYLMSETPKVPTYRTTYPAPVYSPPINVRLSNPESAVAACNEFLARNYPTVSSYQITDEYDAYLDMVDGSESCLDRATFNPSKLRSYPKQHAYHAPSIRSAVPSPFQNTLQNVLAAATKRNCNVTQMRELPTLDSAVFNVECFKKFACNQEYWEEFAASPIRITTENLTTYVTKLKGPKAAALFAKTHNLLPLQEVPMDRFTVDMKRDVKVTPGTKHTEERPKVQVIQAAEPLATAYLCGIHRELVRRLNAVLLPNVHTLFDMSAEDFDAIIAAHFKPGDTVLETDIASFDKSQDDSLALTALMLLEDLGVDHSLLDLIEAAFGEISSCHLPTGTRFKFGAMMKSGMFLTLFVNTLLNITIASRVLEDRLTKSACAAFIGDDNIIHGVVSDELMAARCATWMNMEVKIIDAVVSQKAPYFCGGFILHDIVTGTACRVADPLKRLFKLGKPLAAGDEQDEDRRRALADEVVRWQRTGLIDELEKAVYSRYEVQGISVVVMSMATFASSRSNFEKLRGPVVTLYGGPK
# Assay: Primary qHTS for inhibitors of NSP2Pro chikungunya virus (CHIKV); note: nearly all actives have a fitted effect of over 60% in size
# Details: FRET peptide cleavage, fluorescence 1 h; series mostly up to 24.9 µM; activity change, negative = inhibition: at the top concentration
# Description: PI: Natalia J. Martinez Ph.D. National Center for Advancing Translational Sciences (NCATS), National Institute of Health (NIH), Rockville, Maryland Chikungunya virus (CHIKV) is a mosquito-borne RNA virus that has emerged as one of the most important global arboviral threats in the last decade. Although the first CHIKV vaccine has recently been FDA approved for use in healthy adults at increased risk, to date, there are no available antiviral drugs for CHIKV infection. CHIKV nsP2 protease plays a crucial role in the processing of the viral polypeptide precursor to release enzymes required for viral replication, thus making it a promising drug target for antiviral discovery. Here, we established a high-throughput pipeline to identify small molecule inhibitors of nsP2 proteolytic activity. The pipeline is composed of a suite of 1,536-well in vitro assays to support quantitative high-throughput (qHTS) screening campaigns. Specifically, we developed a fluorescence resonance energy transfer (FRET)-based assay using a fluorogenic peptide substrate encompassing an endogenous cleavage site and purified recombinant protease domain (nsP2pro). Using this assay, we interrogated ~37,000 small molecules, including those in drug repurposing libraries as well as chemically diverse and medicinal chemistry-friendly compounds. Hits were selected for follow-up validation against full-length nsP2 and an additional peptide. FRET-based 1,536-well assays for papain, hepatitis C virus NS3-4A, and human furin proteases were implemented to characterize compound selectivity. […] Novel compounds were identified to be potential nsP2 inhibitors and molecular docking analyses were performed to explain the binding mode of selected hits. In vitro antiviral activity was evaluated for a subset of compounds using a high-throughput CHIKV infection assay. To our knowledge, the pipeline presented here is unprecedented for CHIKV antiviral discovery research.
# PROTOCOL TABLE (as described by Inglese J, Shamu CE and Guy RK. 2007) SEQUENCE No. (e.g., 1, 2, 3, etc.); […] (e.g., Cells, Incubation, Reagent, etc.); VALUE; DESCRIPTION. 1; Control / Compound; 20 nL; Echo 655 acoustic dispenser, Greiner 1536-well solid bottom black plate. 2; Enzyme; 4 uL; BioRAPTR FRD liquid dispenser (Beckman Coulter). 3; Incubation; 15 min; room temperature. 4; Reagent; 4 uL; 2.5 uM Peptide 2 substrate. 5; Incubation; 1 hr; room temperature. 6; Detection; Fluorescence; WiewLux microplate reader (PerkinElmer), 525 nm excitation, 598/25 nm emission. NOTES (numbers refer to sequence numbers above). 1. Briefly, 20 nL DMSO, positive control ZnAc (20nM final concentration), and test compounds were transferred into a 1,536-well solid bottom black plate (789176-F, Greiner One) via Echo 655 acoustic dispenser (Beckman Coulter). For primary screens, compounds were tested at 7 concentrations, 1:3 dilution points ranging from 25 uM to 34 nM. Follow-up confirmatory screens were carried out at 11 concentrations, 1:3 dilution points from 25 uM to 0.42 nM. 2. Four uL nsP2pro enzyme mix (150 nM final concentration) in 10 mM Tris-HCl pH 8.0 with 0.01% Tween 20 assay buffer was dispensed into the plate using a BioRAPTR FRD liquid dispenser (Beckman Coulter). 3. The plate was incubated at room temperature (protected from light) for 15 min 4. Four microliter of peptide 2 substrate (2.5 uM final concentration) in assay buffer was added to the plate. 5. After 1 hour, plates were immediately read on a ViewLux high-throughput CCD imager (Exposure = 10 sec, Gain = High, Speed = Slow, Binning = 2X). The above assay was also incorporated in the NCATS HTS facility41, which allowed for robotic liquid and compound dispensing, microplate handling, and fluorescence reading.. REFERENCE: Inglese J, Shamu CE and Guy RK, Reporting data from high throughput screening of small molecule libraries, Nature Chemical Biology, 2007, 3(8): 438-441. doi.org/10.1038/nchembio0807-438.
# % is set by controls: 0 for no effect and ±100 for the full control effect; potency is the fitted concentration of half-maximal effect.
SMILES,outcome,"activity change, negative = inhibition",Potency
COc1ccccc1N1CCN(c2ccc(=O)n(CC(=O)NCc3ccc(OC(C)C)cc3)n2)CC1,,-12.8%,
COCCCN1CCC(NC(=O)c2cc(Cl)c(N)c3c2OCC3)CC1,,-1.5%,
CC(NC(=O)c1cc(Sc2ccc(F)cc2F)nc2ccccc12)c1ccccc1 (configuration not stated),,-18.2%,
COCc1nc(C2CC(N)C2)cc(N2CCC(Cn3cccn3)CC2)n1 (configuration not stated),,-3.16%,
COc1ccc(/C=C2/C(=O)Nc3ccccc32)cc1O,inactive,,
COc1ncccc1-c1cc(-c2cn[nH]c2)c2cncn2c1,inactive [at 39.2 µM],,
COC(=O)c1c(NC(=O)CCCOc2ccccc2)sc2c1CCC(C)C2 (configuration not stated),,-57.2%,
CCc1ccc(NC(=O)C(=O)NNC(=O)Cc2ccc(Cl)c(Cl)c2)cc1,inactive,,
C[C@@H]1O[C@@H](O[C@@H]2[C@@H](O)[C@H](O[C@@H]3[C@@H](O)[C@@H](O)[C@H](O[C@H]4[C@H](OC(=O)[C@]56CCC(C)(C)C[C@H]5C5=CCC7[C@@]8(C)C[C@H](O)[C@H](O[C@@H]9O[C@@H](C)[C@H](O)[C@@H](O)[C@H]9O)[C@@](C)(CO)C8CC[C@@]7(C)[C@]5(C)C[C@H]6O)O[C@H](C)[C@H](O)[C@@H]4O)O[C@H]3C)OC[C@H]2O)[C@H](O)[C@H](O)[C@H]1O (some centres not stated),,10.2% [at 5.1 µM],
CN1CCCN(C(=O)CN2CC3CC(C2)[C@H]2CCCC(=O)N2C3)CC1 (some centres not stated),,-11%,
Cc1ccc(CN(C(=O)c2ccccc2[N+](=O)[O-])c2ccccn2)cc1,,-12.2%,
CCN(c1ncnc2c1cnn2-c1ccc(C)cc1)C1CCCCC1,,-18.5%,
FC(F)(F)c1cc(Nc2nc3ccccc3c3nncn23)ccc1Cl,,-5.64%,
CC(C)Oc1cccc(-c2cnc(N3CCC(C(N)=O)CC3)s2)c1,,0.0009%,
COc1cc(OC)cc(C(=O)NCCc2csc3nc(-c4ccccc4F)nn23)c1,,-4.65%,
COC(=O)CC[C@@H](C)C1CCC2C3CCC4C[C@H](OC(C)=O)CCC4(C)C3C[C@H](O)C21C (some centres not stated),,6.27%,
C=CS(=O)(=O)N1CCCN(c2cc(NCCC(=O)O)nc(-c3ccccn3)n2)CC1,,166%,
Cc1ccc(NC(=O)CCCn2c(=O)c3cccn3c3ccccc32)cc1Cl,,-22%,
CC(C)(O)c1ccc2c(c1)C(=O)CC1[C@](C)(CO)CCC[C@]21C (some centres not stated),,154%,
O=S(=O)(NCCc1noc(-c2ccccc2)n1)c1ccc2c(c1)OCCO2,,-3.1%,
C=CC(=O)c1ccc2ccccc2c1,,,9.88 µM (active)
O=C(c1cccc(F)c1)N1CCCC(CN2CCOCC2)CC1 (configuration not stated),,-18.1%,
O=[S+]([O-])(c1ccc2c(c1)OCCO2)N1CCN([S+](=O)([O-])c2c(Cl)cc(Cl)cc2Br)CC1,,-5.69%,
COc1cccc(-c2nc(S(=O)(=O)c3ccc(C)cc3)c(NCc3ccccc3)o2)c1,,-20.1%,

SMILES,outcome,"activity change, negative = inhibition",Potency
COc1ccc(Cl)cc1S(=O)(=O)N1CCC(c2ccncc2)CC1,,-8.44%,
O=C(CSc1ncc(CO)n1Cc1ccc(Cl)cc1)NCc1ccc(F)cc1,,-6.18%,
O=C(Nc1ncc(Cc2ccc(C(F)(F)F)cc2)s1)c1cnc(-c2ccccc2)o1,inactive,,
O=C(NCC(c1ccc2c(c1)OCO2)N1CCN(c2ccccc2)CC1)C(=O)Nc1ccccc1F (configuration not stated),,-7.61%,
Cn1nnnc1Sc1ncnc2n[nH]c(-c3cccc(S(C)(=O)=O)c3)c12,,,2.82 µM (active)
CN(C)c1cccc(-c2cnc(Nc3cnccn3)c3c2CCO3)c1,inactive [at 39.2 µM],,
CCOC(=O)c1ccc(NC(=O)C2CC(=O)N(c3ccc(C(C)C)cc3)C2)cc1 (configuration not stated),,-20.5%,
CCCNC(=O)C(CC)n1nc(CC)n2c(cc3oc(C)cc32)c1=O (configuration not stated),,-23%,
Cc1noc(C)c1S(=O)(=O)N1CC(C(=O)NC2CCCCC2)C2(CCOCC2)C1 (configuration not stated),,-2.85%,
Cc1ccc(Cl)cc1NC(=O)/C(C#N)=C\c1cn(Cc2ccc(F)cc2)c2ccccc12,,-21.6%,
CCCN=C1S/C(=C\c2ccc(OC[C@H](O)CO)c(Cl)c2)C(=O)N1c1ccccc1C,,-11.9%,
CC12CCC(O)CC1=CCC1C2CCC2(C)C(c3cccnc3)=CCC12 (configuration not stated),inactive,,
NC(=O)CN1CC2(CCC1=O)CCN(C[C@@H](O)CO)CC2,,-3.19%,
CN[C@H]1CN(c2ccc3c(=O)c(C(=O)O)cn(-c4nccs4)c3n2)C[C@@H]1OC,,-5.01% [at 5.1 µM],
CCOc1ccc(CNC(=O)c2ccc3nc(CC)c(CC)nc3c2)cc1OC,,-2.04%,
Cc1cccc(OCCCC(=O)Nc2sc3c(c2C(N)=O)CCC(C)C3)c1 (configuration not stated),,-11.5%,
CC(=O)N1Cc2ccccc2CC2(CCN(Cc3ccc(O)cc3)CC2)C1,,-17.4%,
CCCCNc1nc(C)nc2c1nc(-c1ccccc1)n2CCCCN(CC)CC,inactive,,
Fc1ccc(CSc2nc(NCc3ccccc3)c3ccccc3n2)cc1,,3.47%,
Cc1cccc(NC(=O)CSc2ncc(-c3ccccc3)[nH]2)c1C,,-16.9%,
CCC(=O)N1CCc2cc(Br)cc(S(=O)(=O)CCC(=O)NCc3ccccc3OC)c21,,-13.4%,
CCOc1ccc(NC(=O)c2c(NC(=O)Cc3ccccc3)sc3c2CCC(C)C3)cc1 (configuration not stated),,,3.38 µM (active)
Cc1cc(C)cc(NC(=O)CSc2nc(=O)n(CCN3CCOCC3)c3c2CCC3)c1,,-16.5%,
